From PubChem BioAssay
This is a sample that favours compounds with a hit; in the whole collection about 1.9% have one here.
SSB-PriA inh – K. pneumoniae PriA-SSBct interaction inhibition; AlphaScreen SSBct-PriA binding, biotinylated peptide; inhibition, % at 33 µM; 430,000 tested, 0.6% active; in the data active = inhibition mostly above about 37%, no sharp cut-off; inactive = mostly below about 20%
PrP UTR inh – inhibition of PrP 5' UTR reporter expression; 340,000 tested, 0.35% active; inhibition, % (concentration not given with the values); cell-based PrP 5' UTR mRNA reporter, plate reader; in the data active = inhibition above about 52%
PfHsp40 rescue – compounds rescuing yeast from Plasmodium falciparum HSP40 toxicity; S. cerevisiae expressing PfHsp40, growth rescue, ATP luminescence; growth rescue, % at 12.5 µM; 340,000 tested, 0.68% active; in the data active = growth rescue above about 28%, passing the limit was not always enough; inconclusive = no clear call, values can overlap the other calls;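 also: yeast W303a lacking pdr1 and pdr3 grown in galactose medium; growth measured after three days at 30 °C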
BJeLR lethal – BJeLR cell viability loss; BJeLR (HRASV12) viability, CellTiter-Glo ATP luminescence, 48 h; inhibition, % (test concentration not listed); 300,000 tested, 0.17% active; AID 1554; in the data active = inhibition above about 50%; inconclusive = no clear call, values can overlap the other calls
PrPC surface inh – reduces human prion protein on the cell surface; inhibition, % at 13.8 µM; cell surface PrPC, TR-FRET read-out; 370,000 tested, 0.43% active; in the data active = inhibition above about 24%
RecA splice inh – Mtb RecA intein splicing inhibition. P9WHJ3. cell-free RecA intein splicing, fluorescence. inhibition, % (no concentration beside the values). 290,000 tested, 0.75% active; in the data active = inhibition above about 30%; inconclusive = no clear call, values can overlap the other calls
Numbers stand for hits; n = inactive; u = inconclusive; x = no result given; ! = not confirmed by another sample.

SMILES	SSB-PriA inh	PrP UTR inh	PfHsp40 rescue	BJeLR lethal	PrPC surface inh	RecA splice inh
O=C1/C(=C\c2ccc(O)c(O)c2)C(c2ccccc2)=NN1c1ccccc1	n	n	n	n	n	n
COCCN(Cc1ccoc1)C(=O)c1cc(C)ccc1C	n	x	x	x	x	x
CN(C)CCCN(C(=O)c1ccc(S(=O)(=O)N2CCc3ccccc3C2)cc1)c1nc2c(F)cc(F)cc2s1	n	n	n	n	x	n
O=C(Nc1ccc(Cl)cc1)C1CCCC1	n	n	n	n	n	n
CCCCC(Sc1ccc2nnc(-c3ccccn3)n2n1)C(=O)O (stereo not drawn)	94.0	x	x	x	x	x
Oc1ccc(-c2[nH]ncc2-c2cnn(-c3ccccc3)c2)c(O)c1	n	n	n	n	n	n
CCOC(=O)[C@]12Cc3cc(C)ccc3[C@H]1N(C1CCCCC1)C(=O)c1cc(OC)ccc12	x	x	x	x	38.2	x
O=C(N1CCCCC1)N1CCN(c2ccc([N+](=O)[O-])c3cccnc23)CC1	n	x	x	x	x	x
COc1cc(C(C[N+](=O)[O-])c2c(N)n(C)c(=O)n(C)c2=O)ccc1O (stereo not drawn)	n	n	n	n	n	n
Oc1ccc(CNc2ccc(F)cc2)c2cccnc12	78.4	n	n	n	n	n
CCc1cc2c(NC(Cc3c[nH]c4ccccc34)C(=O)O)ncnc2s1 (stereo not drawn)	n	x	x	x	x	x
CC(C)(C)C(=O)N1CCc2ccc(NC(=O)c3cc4ccccc4s3)cc21	n	x	x	x	x	x
COc1ccc(C)cc1Nc1n[n+](-c2ccccc2)c(-c2ccc(NC(C)=O)cc2)s1	47.1	n	n	n	n	n
COc1cccc(N2CC(C(=O)N3CCC(S(C)(=O)=O)CC3)CC2=O)c1 (stereo not drawn)	n	x	x	x	x	x
O=c1[nH]cc(F)c(=O)[nH]1	n	n	256!	n	n	n
CN(C)c1nccnc1O[C@H]1CCCN(C(=O)c2cc(=O)c3ccccc3o2)C1	n	x	x	x	x	x
Cc1ccc2[nH]c(C)c(C=NNc3nc4ccccc4s3)c2c1	52.3	x	x	x	x	x
CCOC(=O)c1cnc2ccc(C)cc2c1Sc1ccc(F)cc1	n	n	n	n	n	66.6
O=C(Cc1ccc(Cl)cc1)Nn1cnc2c(cnn2-c2ccc(F)cc2)c1=O	n	x	x	x	x	x
COc1ccc2cc(C(=O)NC[C@@H](O)Cc3ccccc3)[nH]c2c1	n	x	x	x	x	x
CCOC(=O)CCC(=O)NCc1n[nH]c(=O)c2ccccc12	n	x	x	x	x	x
O=C1c2ccccc2C(=O)N1CCCCSc1ncnc2sc(-c3ccccc3)cc12	n	x	x	x	x	x
Cc1c(C(=O)NCCSCc2cccc(C(F)(F)F)c2)cnn1-c1ccc(F)cc1	n	n	100.8	n	n	n
O=C(/C(N=Nc1cccc(C(F)(F)F)c1)=C(/O)c1cccs1)C(F)(F)F	x	n	195	n	n	n
Oc1ccc(CCNc2ncnc3ccc(Cl)cc23)cc1	n	n	n	n	36	n
SMILES	SSB-PriA inh	PrP UTR inh	PfHsp40 rescue	BJeLR lethal	PrPC surface inh	RecA splice inh
O=C(Nc1cc(Cl)cc(Cl)c1)C1CCCC1	n	n	70	n	n	n
COc1ccc(-c2cc(=O)oc3c(C)c(O)c(CN(C)C)cc23)cc1	n	n	45	x	n	n
Oc1ccc(Br)cc1-c1nc2cnccn2c1NC1CCCCC1	n	n	94	n	n	n
O=S(=O)(Nc1ccccc1)c1ccc(-c2cnc(C3CC3)o2)cc1	n	n	n	n	n	n
CCCc1ccc(C(C)NC(=S)NC2CCCCC2)cc1 (stereo not drawn)	n	n	159	n	n	n
O=C(Nc1ccc(C2=NCCN2)cc1)c1ccc(C(=O)Nc2ccc(C3=NCCN3)cc2)c([N+](=O)[O-])c1	n	n	125	n	n	n
Cc1c(C(=O)NCCSCc2ccc(F)cc2)cnn1-c1ccc(Cl)cc1	n	n	43.3	n	n	n
Nc1ncn([C@@H]2O[C@H](CO)[C@@H](O)[C@H]2O)c(=O)n1	n	n	n	n	42	n
CCOC(=O)CNC(=O)c1cc(OCc2ccccc2)no1	n	x	x	x	x	x
O=C(NCCN1Cc2ccccc2C1=O)c1cccs1	n	n	n	n	n	n
O=S(=O)(NCC1CCCO1)c1ccc(Br)cc1 (stereo not drawn)	n	n	34.7	n	n	n
Nc1cc(Cl)c2nonc2c1[N+](=O)[O-]	n	n	n	x	56	x
O/N=C(\c1ccc(Cl)cc1Cl)c1ncc(C(F)(F)F)cc1Cl	x	n	380	n	n	n
CCn1ccc(C(=O)Nc2nc(-c3ccccn3)cs2)n1	95	x	x	x	x	x
Cc1ccc(N2C(=O)C3C4C=CC(C3C2=O)C2C(=O)N(c3ccc(C)c(C)c3)C(=O)C42)cc1C (stereo not drawn)	n	x	x	x	x	x
CC(C)[C@H]1C=C(C(=O)O)O[C@@H](OCc2ccc(CO)cc2)C1	n	n	n	n	n	n
COc1ccccc1Nc1ccc(S(=O)(=O)N2CCCCC2)cc1[N+](=O)[O-]	63.2	n	n	n	n	n
